For 60 sequences, sensor-assay potency score (higher = more potent) results are on record in the OligoGym collection.

Some targets named below: CBWD1; CCDC102B; CCDC56; CD1E; CD27; CD180; CD320; CD58; CD48; CD86.
Assay in all cases: pooled miR-30 sensor sort-seq; sequence = guide strand
Details in all cases: shRNA
Note: reference of the scale not given here.

In the assay with CBWD1, TTGTCTAGTAGCTTCATTGATA yielded a sensor-assay potency score (higher = more potent) of -0.639.

In the assay with CCDC102B, TTATTCTGAGTTGTCTTCCTTC returned a sensor-assay potency score (higher = more potent) of 0.72.

With ATCTAGGAAACGCTCCTGGGAA, in the assay with CCDC56, the sensor-assay potency score (higher = more potent) is -1.12.

Sequence TCGAGTAGAAGGTGTAACCATA returned a sensor-assay potency score (higher = more potent) with CCDC56 of -1.07.

In the assay with CD1E, TAGGTAGCGATTGAGCACTTTA returned a sensor-assay potency score (higher = more potent) of -0.754.

TTTTCGGTAATCCTCCTGGATG displayed a sensor-assay potency score (higher = more potent) in the assay with CD27 of -1.32.

Consider TTCCACTTCTTCAATACTCTGT, for which the sensor-assay potency score (higher = more potent) in the assay with CD1E was 0.573.

TGTTCTTATTTGAACTCTGTTT came in with a sensor-assay potency score (higher = more potent) with CD1E of -0.835.

As for TGAAAACAAGGAACATTCCAGA, the sensor-assay potency score (higher = more potent) in the assay with CD27 was -0.449.

In turn, ATCTATATTTCCTTCGTTGATG showed a sensor-assay potency score (higher = more potent) in the assay with CD27 of -1.32.

In the assay with CD1E, TAAGTTTTTCAGCTCCTGCTTG came in with a sensor-assay potency score (higher = more potent) of -0.417.

In turn, TCACACTGAGCAGCCTTTCTAT registered a sensor-assay potency score (higher = more potent) with CD27 of -1.13.

As for TATCTGGATAAAACTATGGAAG, in the assay with CD1E, the sensor-assay potency score (higher = more potent) was -1.28.

The sequence TTCTATGCTGGTCACAGTCCTT gave a sensor-assay potency score (higher = more potent) with CD27 of -1.06.

As to TTTGTTTGATCTATATTTCCTT, the sensor-assay potency score (higher = more potent) with CD27 was 0.303.

With TAAAATCGGAGCTGCACAGGGA, in the assay with CD27, the sensor-assay potency score (higher = more potent) worked out at 0.114.

The sequence TCTGGCAGCACAGCTTTCCCTG had a sensor-assay potency score (higher = more potent) with CD27 of -1.15.

TATTTAAGAAGATTTGTGGGGC returned a sensor-assay potency score (higher = more potent) with CD1E of 0.193.

In the assay with CD180, TAGCTGAGGACATTCTTTGAAT registered a sensor-assay potency score (higher = more potent) of -0.948.

For TGTCTCGTCAGCATTAGGCAGG, the sensor-assay potency score (higher = more potent) in the assay with CD1E was -0.59.

Turning to TCTACAGCCAGCTAATATCTGG, the sensor-assay potency score (higher = more potent) in the assay with CD1E was -0.694.

Sequence TTGGAAGAGGATCACACTCGGT yielded a sensor-assay potency score (higher = more potent) in the assay with CD27 of -0.746.

In the case of TTTCGCAGCAGGAAGTGTGTTT, in the assay with CD27, the sensor-assay potency score (higher = more potent) turned out to be 0.0361.

For the sequence ATATCCACCATGTCTCGTCAGC, the sensor-assay potency score (higher = more potent) with CD1E was -0.905.

TTAACCGTGAGTCAACTACAAC had a sensor-assay potency score (higher = more potent) in the assay with CD1E of -1.49.

In turn, ATAACTGGAACAGTGACTGTAA showed a sensor-assay potency score (higher = more potent) with CD1E of 0.29.

With AAAACAAGGAACATTCCAGAGA, the sensor-assay potency score (higher = more potent) with CD27 was -0.821.

For AACTACAACCAATATGACCAGG, the sensor-assay potency score (higher = more potent) with CD1E is -0.902.

Regarding TAGACTGCTGTGTTTCACCCGA, the sensor-assay potency score (higher = more potent) in the assay with CD1E is -0.381.

Sequence TCACACTCGGTGCACTCCTTGT displayed a sensor-assay potency score (higher = more potent) in the assay with CD27 of -1.13.

TAGGATTGTAGAGCCTGGGGAG yielded a sensor-assay potency score (higher = more potent) with CD1E of -0.471.

With TATTTCCTTAATATCTAGGTAG, the sensor-assay potency score (higher = more potent) with CD1E was -0.111.

In the case of ATGCGAATAAAATCGGAGCTGC, the sensor-assay potency score (higher = more potent) in the assay with CD27 is -0.25.

In turn, AATATCTGGATCTCGAAGGGGT came in with a sensor-assay potency score (higher = more potent) with CD1E of 0.0216.

TATAACTGGAACAGTGACTGTA: the sensor-assay potency score (higher = more potent) with CD1E worked out at 0.739.

Take TTTTGATCCACGATACTTGTGC: in the assay with CD1E, the sensor-assay potency score (higher = more potent) amounted to 0.208.

In turn, TTTCCTTCGTTGATGGAGGAAC gave a sensor-assay potency score (higher = more potent) with CD27 of -0.814.

Sequence TTCCTTAATATCTAGGTAGCGA had a sensor-assay potency score (higher = more potent) with CD1E of -0.491.

Sequence TCTATGCTGGTCACAGTCCTTC had a sensor-assay potency score (higher = more potent) in the assay with CD27 of -0.827.

TGCAAGGATCACACTGAGCAGC had a sensor-assay potency score (higher = more potent) with CD27 of -1.06.

For TAGCATGTGGGTCTTTCGCAGC, the sensor-assay potency score (higher = more potent) in the assay with CD27 is -0.998.

TTTTTCAGCTCCTGCTTGCTGA registered a sensor-assay potency score (higher = more potent) with CD1E of -0.242.

For TAATATCTGGATCTCGAAGGGG, the sensor-assay potency score (higher = more potent) with CD1E is -0.509.

The sequence TGGAAGAGGATCACACTCGGTG had a sensor-assay potency score (higher = more potent) with CD27 of -0.658.

In turn, TTGCACTGAGCACCGCAGCAGC showed a sensor-assay potency score (higher = more potent) with CD320 of -1.06.

Turning to TCTGTTCTGACAGCAGCAGGGA, in the assay with CD320, the sensor-assay potency score (higher = more potent) was -0.673.

Sequence TTAAAAGATGAGAAAGCTCTGA yielded a sensor-assay potency score (higher = more potent) with CD58 of -0.214.

Take TTGTTTTTTCCATAGGACCTCT: in the assay with CD58, the sensor-assay potency score (higher = more potent) was -0.0433.

Take TTCAAGCACACTGTTCTGGAGC: in the assay with CD48, the sensor-assay potency score (higher = more potent) was -0.656.

With TTCTATCTTCTCAATTTTGATG, the sensor-assay potency score (higher = more potent) in the assay with CD48 was -0.753.

For TAATAAGTTGATGACAGCCAAA, the sensor-assay potency score (higher = more potent) with CD58 is -1.7.

Sequence TAAAGAAAGAACTTCATGGTAT returned a sensor-assay potency score (higher = more potent) with CD58 of 0.701.

On to TTGTGAAGTCTCAGGGTCCAAC, for which the sensor-assay potency score (higher = more potent) with CD86 was -1.21.

With TCTTGGTCTGTTCACTCTCTTC, the sensor-assay potency score (higher = more potent) with CD86 is -1.55.

In turn, TTTGTTGGGAAAAACAGCTGAT registered a sensor-assay potency score (higher = more potent) with CD58 of -0.0646.

Regarding ATATACAGCACAATACATGTTG, the sensor-assay potency score (higher = more potent) with CD58 was 0.0974.

Sequence TTAACTTGAAAATCCTCGTTGA registered a sensor-assay potency score (higher = more potent) in the assay with CD48 of 1.27.

In the assay with CD86, TAGCAAGCACTGACAGTTCAGA showed a sensor-assay potency score (higher = more potent) of -0.996.

TTCAGAGTCACGTTGCTGCCGG came in with a sensor-assay potency score (higher = more potent) in the assay with CD48 of -0.426.

For the sequence TTGAGTTACGTTTACATTGCTC, the sensor-assay potency score (higher = more potent) in the assay with CD58 is -0.143.
